A selection: hits, their analogues and other compounds. The true share with any hit is near 1.8%.
Vif-APOBEC3F blk: inhibitors of Vif-A3F interaction. HeLa A3F-eYFP + Vif (tagged APOBEC3F with the HIV-1 protein that degrades it), YFP fluorescence increase. Potency, µM (series often up to 46.1 µM), inactives show at the top dose activity, negative = active. actives 0.2% (n = 390,000); further: % of control where 0% means no effect; nearly all actives have a fitted effect of over 65% in size
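HeLa cells stably expressing A3F-eYFP plus Vif, plated and incubated overnight at 37 deg C, then exposed to compounds overnight at 37 deg C. Blocked degradation read as raised yellow fluorescence (Ex 488/Em 500-530).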
Vif-A3G inh: blocks the Vif interaction with human APOBEC3G. actives 0.076% (n = 410,000). HeLa A3G-eYFP + Vif (tagged APOBEC3G with the HIV-1 protein that degrades it), YFP fluorescence, overnight. Potency, µM (series often up to 46.1 µM), for the others: at the highest dose activity, negative = active, most hits filed as inhibitors. Q9HC16. AID 602310; further: on the % scale 0 is the no-effect control and ±100 the full control effect; nearly all actives have a fitted effect of over 60% in size
Target sequence (Q9HC16 whole entry, looked up): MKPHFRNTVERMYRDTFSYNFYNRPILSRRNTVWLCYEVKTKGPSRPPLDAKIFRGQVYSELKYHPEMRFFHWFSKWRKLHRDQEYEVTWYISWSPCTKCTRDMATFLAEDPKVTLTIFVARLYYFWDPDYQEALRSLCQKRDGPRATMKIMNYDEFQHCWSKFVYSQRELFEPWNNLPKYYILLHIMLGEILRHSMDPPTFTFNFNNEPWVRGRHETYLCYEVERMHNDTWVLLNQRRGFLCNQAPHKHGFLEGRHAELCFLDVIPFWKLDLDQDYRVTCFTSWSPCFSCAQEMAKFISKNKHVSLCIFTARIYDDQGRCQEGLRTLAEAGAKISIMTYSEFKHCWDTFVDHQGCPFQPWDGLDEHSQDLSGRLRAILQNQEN
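Read-out is eYFP fluorescence (Ex 488/Em 500-530) from Vif-expressing HeLa A3G-eYFP cells; more signal means A3G escaped Vif-mediated degradation. Cells plated overnight, compound pinned in, incubated overnight at 37 deg C.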
TrxR1 substrate: substrates of rat thioredoxin reductase 1; O89049; actives 0.01% (n = 390,000); Potency, µM (series often up to 114 µM), inactives show top-dose activity change, negative = substrate turnover; purified TrxR1 substrate turnover, NADPH consumption readout; further: on the % scale 0 is the no-effect control and ±100 the full control effect; nearly all actives have a fitted effect of over 50% in size
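Rat TrxR1, dispensed at 90 nM, was prereduced with 400 uM NADPH (final) for 5 min at ~22 deg C, then incubated with compound 15 min before 400 uM selenite. A first-read NADPH fluorescence drop versus no-compound background flagged substrates.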
VDR inh: inhibitors of human vitamin D receptor. VDR-SRC2-3 peptide fluorescence polarization, 2 h. P11473. Potency, µM, inactives show max response, negative = inhibition, usual class: inhibitors. actives 0.93% (n = 400,000). AID 504847; further: on the % scale 0 is the no-effect control and ±100 the full control effect
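Fluorescence polarization assay of small-molecule disruption of VDR binding to coregulator peptide SRC2-3. Compounds and controls pin-transferred, then read after 2 h incubation at ambient room temperature.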
TrxR1 inh: blocks rat thioredoxin reductase 1; recombinant rTrxR1, NADPH fluorescence consumption, selenite substrate; Potency, µM (highest dose often 114 µM), inactives show at the top dose activity change, negative = inhibition, usual class: inhibitors; actives 1% (n = 390,000); further: on the % scale 0 is the no-effect control and ±100 the full control effect; nearly all actives have a fitted effect of over 65% in size
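Rat TrxR1 (90 nM in the dispensed reagent) was pre-reduced with 400 uM NADPH for 5 min at room temperature, then incubated with compound for 15 min. After 400 uM selenite was added, NADPH fluorescence (Ex 340/Em 450 nm) was followed for 8 min.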
* hit, by the source's call; ! = not active in a repeat; [ ] = another dose, or the depositor's remark. The call rests on the fitted dose curve; in most records, active means well fitted curve in the direction sought with a large enough effect; inconclusive means small, poorly fitted or top-dose-only effect, or another doubt; inactive means no such curve, though single readings can be large; an effect the other way counts as inactive or inconclusive. Potency means the concentration at half of the fitted maximal effect.

How did CCn1nc(-c2ccccc2)c2nc3ccccc3nc21 do in these assays?
Vif-APOBEC3F blk: 25µM*; Vif-A3G inh: 13µM*; TrxR1 substrate: 4%[57.1 µM]; VDR inh: 7%; TrxR1 inh: 11%[57.1 µM]

Results for O=S(=O)(c1ccc(Cl)cc1)c1nc(-c2ccccc2F)oc1NCc1ccccc1 ?
Vif-APOBEC3F blk: -17%; Vif-A3G inh: 0%; TrxR1 substrate: 43%; VDR inh: inconclusive; TrxR1 inh: 92%

What do the screens show for `Cc1ccc2cc(CN(Cc3nnnn3Cc3ccco3)CC3CCCO3)c(=O)[nH]c2c1C` (centres undefined)?
Vif-APOBEC3F blk: -9%; Vif-A3G inh: -1%; TrxR1 substrate: -6%; VDR inh: -4%; TrxR1 inh: 25µM*

How did Cc1cccc(NC(=O)N2CC=C(c3c[nH]c4ccccc34)CC2)c1C do in these assays?
Vif-APOBEC3F blk: 11µM*; Vif-A3G inh: inconclusive; TrxR1 substrate: -6%; VDR inh: 6%; TrxR1 inh: -4%

Results for CCCc1cc(=O)oc2c(CN3CCN(C)CC3)c(O)ccc12 ?
Vif-APOBEC3F blk: 7%; Vif-A3G inh: -2%; TrxR1 substrate: 869%; VDR inh: 8%; TrxR1 inh: 79µM*

Results for COC(=O)Oc1c(Br)c(=O)oc2ccccc12 ?
Vif-APOBEC3F blk: 4%; Vif-A3G inh: 3%; TrxR1 substrate: -2%; VDR inh: 14%; TrxR1 inh: 7.9µM*

Results for Oc1ccc(/C=C/c2ccc(/C=C/c3ccc(O)cc3)c(Br)c2)cc1 ?
TrxR1 substrate: 75%[57.1 µM]; VDR inh: -6%; TrxR1 inh: 22µM*

What do the screens show for `Cn1c(=O)[nH]c(=O)c2c1nc(N/N=C/C(Br)=C/c1ccccc1)n2CCO`?
Vif-APOBEC3F blk: -6%; Vif-A3G inh: 2%; TrxR1 substrate: -5%; VDR inh: -18%; TrxR1 inh: 3.5µM*

How did COc1ccc(C(=O)CSc2nnc(-c3cccnc3)n2Cc2ccco2)cc1 do in these assays?
Vif-A3G inh: -1%; TrxR1 substrate: -9%; VDR inh: 14%; TrxR1 inh: 50µM*

Results for Cc1ccc(-c2nc3ccccn3c2Nc2ccccc2C)o1 ?
TrxR1 substrate: 149%; VDR inh: inconclusive; TrxR1 inh: inconclusive

How did CCSc1nc(-c2ccc(Cl)cc2)nc2c1Cc1c(CO)cnc(C)c1O2 do in these assays?
Vif-APOBEC3F blk: -2%; Vif-A3G inh: -4%; TrxR1 substrate: 3%; VDR inh: -5%; TrxR1 inh: -3%

What do the screens show for `CCN(CC)/[N+]([O-])=N/OCOC(=O)C(C)c1ccc2cc(OC(C)=O)ccc2c1` (centres undefined)?
Vif-A3G inh: -29%; TrxR1 substrate: 5%[0.457 µM]; TrxR1 inh: 22%

What do the screens show for `CCC(=O)N1CCCc2cc(S(=O)(=O)N3CCC(C(=O)Nc4ccccc4CC)CC3)ccc21`?
Vif-APOBEC3F blk: 4%; Vif-A3G inh: 0%; TrxR1 substrate: -5%[57.1 µM]; VDR inh: -5%; TrxR1 inh: -2%[57.1 µM]

Results for Cc1cccc(CS(=O)(=O)c2nnc([C@H](Cc3ccccc3)NC(=O)OC(C)(C)C)o2)c1 ?
Vif-APOBEC3F blk: -4%; Vif-A3G inh: -23%; TrxR1 substrate: -1%; VDR inh: inconclusive; TrxR1 inh: 0.4µM*

What do the screens show for `Cn1c2ccccc2c2ccc3c(c21)C(=O)C=CC3=O`?
Vif-APOBEC3F blk: 11µM*; Vif-A3G inh: -6%; TrxR1 substrate: 15%[11.4 µM]; VDR inh: 25µM*; TrxR1 inh: -71%[57.1 µM]

What do the screens show for `c1coc(-c2nc3cc4ccccc4cc3nc2-c2ccco2)c1`?
Vif-A3G inh: inconclusive; TrxR1 substrate: -6%; VDR inh: 22µM*; TrxR1 inh: 4.5µM*

How did O=C(CN1C(=O)COc2ccc(S(=O)(=O)Nc3ccccc3)cc21)Nc1cccc(Cl)c1 do in these assays?
Vif-APOBEC3F blk: 1%; Vif-A3G inh: -13%; TrxR1 substrate: -5%; VDR inh: 19%; TrxR1 inh: 17%

What do the screens show for `CCCCC/C=C\C/C=C\C/C=C\CCCCC(=O)O`?
Vif-APOBEC3F blk: 1%; Vif-A3G inh: 2%; TrxR1 substrate: 1%; VDR inh: 40µM*!; TrxR1 inh: inconclusive

Screening data as filed in PubChem BioAssay.
